HEK293 tox: cytotoxicity counter-screen for GLP-1 receptor inverse agonists | Potency, µM (doses to about 38.3 µM), without a hit: at the top dose activity change, negative = inhibition, hits mostly inhibitors | hit rate 0.13% among 410,000 | AID 624418 | HEK293 cAMP-luciferase reporter cells, luminescence, 24 h;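 note: loss of luciferase light is scored as toxicity; % is set by controls: 0 for no effect and ±100 for the full control effect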
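Step one: seed cells (200 cells/uL, DMEM with 10% Nu serum, 1% pen-strep). Step two: 12-hour incubation at 37 deg C. Step three: pin 23 nL compound, incubate 24 hr. Step four: add luciferase reagent, read luminescence 12 min later.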
a7 integrin act: activates integrin-mediated alleviation for muscular dystrophy; alpha7betagal myoblasts, beta-gal FDG fluorescence, 48 h; Potency, µM (titrated, usually from 38.3 µM), without a hit: top-dose activation, usual class: activators; hit rate 0.064% among 350,000; AID 624291;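 note: 100% = response of the positive control SU9516; nearly all actives have a fitted effect of over 60% in size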
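Alpha7betagal+/- myoblasts (passage 13) were plated 16-24 hr, then exposed to compounds (1:260 dilution of DMSO stock) for 48 hours at 37C. After MPER lysis, β-galactosidase reporter activity was read as FDG fluorescence (ex 480/em 540) after 30 minutes.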
BRCA1 expr act: increases BRCA1 expression | MCF7-BRCA1-FFLuc reporter, luminescence, 48 h; response scale: scaled: vehicle 0%, 10 µM genistein 100% | Potency, µM (highest dose often 46.1 µM), without a hit: at the highest dose activation, actives largely listed as activators | hit rate 1.1% among 380,000; note: nearly all actives have a fitted effect of over 80% in size
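Quantitative HTS in MCF7 cells stably reporting BRCA1 expression via firefly luciferase. Compound treatment lasts 48 h at 37 °C in phenol-red free MEM. Activation is expressed relative to genistein at 10 microM and DMSO.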
GLP1R ag: activates the human GLP-1 receptor. hit rate 0.007% among 380,000. Potency, µM (highest dose often 45.6 µM), inactives show top-dose activation, actives largely listed as activators. AID 624172. HEK293 GLP-1R CRE-luciferase, luminescence, 4-6 h; cells express a hypersensitive GLP-1R form; note: % of control where 0% means no effect
Target sequence (P43220 whole entry, looked up): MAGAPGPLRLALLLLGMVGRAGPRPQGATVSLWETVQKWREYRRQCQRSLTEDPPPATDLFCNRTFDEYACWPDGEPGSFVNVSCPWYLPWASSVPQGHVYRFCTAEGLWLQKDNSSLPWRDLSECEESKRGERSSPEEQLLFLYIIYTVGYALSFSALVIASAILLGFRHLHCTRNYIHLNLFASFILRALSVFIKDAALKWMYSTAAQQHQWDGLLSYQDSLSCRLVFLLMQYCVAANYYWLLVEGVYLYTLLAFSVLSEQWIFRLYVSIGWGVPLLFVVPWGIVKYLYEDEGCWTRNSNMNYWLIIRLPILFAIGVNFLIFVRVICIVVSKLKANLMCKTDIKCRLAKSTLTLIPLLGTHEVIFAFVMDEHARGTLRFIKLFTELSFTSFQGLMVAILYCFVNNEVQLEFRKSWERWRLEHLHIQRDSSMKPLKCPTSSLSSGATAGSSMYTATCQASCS
GLP1R inv ag: inverse agonists of human GLP-1 receptor | P43220 | hit rate 1.6% among 410,000 | AID 624417 | Potency, µM (highest dose often 38.3 µM), for inactives: at the highest dose activity change, negative = inhibition, usual class: inhibitors | HEK293 GLP-1R CRE-luciferase, luminescence, 24 h; GLP-1R form is constitutively active; note: % is set by controls: 0 for no effect and ±100 for the full control effect; nearly all actives have a fitted effect of over 55% in size
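HEK293 cells stably co-expressing a cAMP-responsive luciferase reporter and constitutively active GLP-1R were seeded, incubated 12 h, then exposed to compounds for 24 h at 37 C. Luminescence was read 12 min after detection reagent; inverse agonists lower signal.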
Starred values were filed as active, the others as inactive; ? = inconclusive; . = not tested or not shown; ! = not active in a repeat. Most compounds without a hit are left out; they make up all but 2.7% or so of the library. Calls come from the whole dose curve; as a rule, active = well fitted curve in the direction sought with a large enough effect; inconclusive = small, poorly fitted or top-dose-only effect, or another doubt; inactive = no such curve, though single readings can be large; an effect the other way counts as inactive or inconclusive. Potency is the fitted concentration of half-maximal effect.

SMILES	HEK293 tox	a7 integrin act	BRCA1 expr act	GLP1R ag	GLP1R inv ag
CC(=O)N1CCN(c2csc3ccc(F)cc3c2=O)CC1	-11%	.	.	.	5%
Cc1ccc(S(=O)(=O)N2CCN(c3nc(-n4cccn4)nc4ccccc34)CC2)cc1	.	.	27%	.	.
COc1ccc(NC(C)C(=O)N/N=C/c2ccccc2OCc2ccc(Br)cc2)cc1 (stereo not given)	-11%	-24%	4µM*	1%	?
CCN(CC)CCCNC(=O)c1ccc(S(=O)(=O)Nc2ccc(C)c(C)c2)cc1	14%	-15%	-10%	8%	7.9µM*
COc1ccc(Cl)cc1C(=O)NC1=NCCS1	17%	2%	16%	11%	8%
O/N=C/c1ccc(OCc2ccccc2F)c(Cl)c1	8%	-38%	2.8µM*	4%	?
O=C(Nc1ccc2nc3n(c(=O)c2c1)CCCC3)c1cccc(F)c1	-4%	-41%	10µM*	9%	55%
CCOC(=O)C(=O)Cc1nc(OCc2ccccc2)cc(OCc2ccccc2)n1	18%	10%	-27%	16%	10µM*
Cc1nnc(NC(=O)c2ccccc2)s1	-1%	.	.	.	8%
Cc1cc(C)n(-c2ccc(C(=O)Nc3ccc4c(c3)OCO4)cc2)n1	-15%	-4%	?	19%	?
O=C(Nc1ccc(-c2cn3cccnc3n2)cc1)c1cc(Br)ccc1Cl	-12%	.	9%	1%	-7%
CCOc1ccc(N(C(=O)c2ccccc2F)S(=O)(=O)c2ccc3c(c2)n(C)c(=O)n3C)cc1	9%	.	.	.	-2%
O=C(Cn1ncc2c3ccccc3n(Cc3cccc(Cl)c3)c2c1=O)NCc1cccs1	7%	.	.	.	10%
O=C(C=C(C(=O)c1ccccc1)c1ccccc1)c1ccccc1	-3%	-55%	-11%	13%	8.9µM*
COC1=C(C(=O)O)N2C(=O)[C@@H](NC(=O)C(N)C3C=CCC=C3)[C@H]2SC1 (stereo not given in full)	.	.	.	-7%	.
COc1cccc(CNC(=O)c2c(C)nn(-c3ccc(F)cc3)c2-n2cccc2)c1	-4%	.	-21%	25%	-26%
COC(=O)c1cc2sc(Cl)cc2n1CC(=O)Nc1cc(C)cc(C)c1	0%	.	.	.	13%
CCOCCn1ccc2c(OCC(=O)Nc3ccc(OC(F)(F)F)cc3)cccc2c1=O	3%	.	-8%	.	-4%
CCOCCCNC(=O)Cn1nc(CC)n2c(cc3c(OC)cccc32)c1=O	0%	.	.	.	1%
Cc1ccc(S(=O)(=O)N2[C@@H](c3ccc(Cl)cc3)C(C(=O)O)=CC[C@H]2c2ccc(C(C)C)cc2)cc1	-11%	3%	3%	-3%	6.3µM*
CCOC(=O)c1c(NC(=O)COc2cccc(C(F)(F)F)c2)sc2c1CCC(C)C2 (stereo not given)	-8%	.	.	.	5%
COc1cc(CNCc2ccccc2Cl)ccc1OCC(=O)NC1CCCCC1	-26%	-25%	-14%	13%	10µM*
CCCN(CC(=O)Nc1ccccc1OC)C(=O)CC1CCCC1	14%	22%	-24%	1%	8.9µM*
O=C(Cn1cc(SCc2cccc(C(F)(F)F)c2)c2ccccc21)N1CCCCCC1	5%	.	.	.	7.9µM*
COc1cc2nc(N3CCOCC3)nc(NC3CCN(Cc4ccccc4)CC3)c2cc1OC	.	.	-6%	.	.
SMILES	HEK293 tox	a7 integrin act	BRCA1 expr act	GLP1R ag	GLP1R inv ag
Cc1cc(C)c(C(=O)NC2CC(C)(C)Cc3c2cnn3-c2ccccc2)o1 (stereo not given)	-3%	-7%	-20%	-1%	10µM*
CN(C)/[N+]([O-])=N/Oc1ccc([N+](=O)[O-])cn1	.	.	0%	.	.
C(=N\Nc1nc2ccccc2[nH]1)/c1cccs1	15%	-8%	10µM*	-1%	4%
COc1ccc2[nH]cc(CCNC(=S)NCCc3ccccc3)c2c1	?	?	-1%	12%	8.9µM*
CSCC[C@H](NC(=O)[C@@H]1Cc2ccccc2CN1)C(=O)Nc1ccc2c(c1)OCCO2	-3%	4%	11µM*	-2%	-29%
C[C@H](NC(=O)[C@@H]1Cc2ccccc2CN1)C(=O)Nc1ccc2c(c1)OCCO2	10%	11%	-10%	-2%	5%
O=C(c1cc(COc2cccc(C(F)(F)F)c2)on1)N1CCCC1	0%	3%	?	-5%	-6%
CC(=O)Nc1nonc1-c1nnc(SCC(=O)Nc2cc(C)cc(C)c2)n1-c1ccccc1	14%	.	.	.	14%
CCCN1CCN(C(=S)Nc2ccc3nc(N4CCN(CC)CC4)cc(C)c3c2)CC1	3.2µM*	-66%	-31%	10%	4µM*
Cc1cc(N/N=C/c2cccc(Cl)c2)nc(NCc2ccccc2)n1	?	-54%	-8%	1%	11µM*
CC(C)(C)OC(=O)N1CCC(c2c(C(=O)Nc3ccc4c(c3)OCCO4)cnn2-c2ccc(F)cc2F)CC1	-10%	.	.	.	?
COC(=O)c1ccccc1N(C)S(=O)(=O)c1cc2c3c(c1)CC(=O)N3CCC2	0%	.	.	.	19%
Cc1ccc(-c2cc(C(=O)N3CCCCCC3)no2)cc1	-1%	23%	?	3%	?
O=C(CSc1nc2ccc(NC(=O)CSc3nnnn3-c3ccccc3)cc2s1)Nc1ccccc1	10µM*	-17%	-28%	2%	?
O=C(Oc1cccc(/C=N/Nc2nc(Nc3ccccc3)nc(N3CCOCC3)n2)c1)c1ccco1	28%	7%	-57%	-4%	1.8µM*
O=[N+]([O-])c1ccc(O/N=[N+](\[O-])N2CCCC2)c([N+](=O)[O-])c1	.	.	0%	.	.
CCOc1ccccc1NC(=O)c1cccc2c1C(=O)N(C1CCCCC1)C2	2%	3.2µM*	-19%	0%	28%
COC(=O)c1ccc(COC(=O)CNC(=O)c2ccc(OC)cc2)cc1	1%	0%	5µM*	3%	59%
COc1cc(CN2CCC(CO)(Cc3cccc(C(F)(F)F)c3)CC2)ccc1F	?	-51%	-47%	-1%	3.2µM*
CCOC(=O)C1(CC2CCCCO2)CCN(Cc2nccn2-c2cccc(C)c2)CC1 (stereo not given)	-29%	17%	-19%	17%	10µM*
O=C(Nc1nc2cc3c(cc2s1)OCO3)C1=COCCO1	-8%	-37%	-71%	-15%	2.2µM*
COc1cc2nc(N3CCCN(C)CC3)nc(Nc3ccncc3)c2cc1OC	.	.	-48%	.	.
CC1Sc2ccc(C(=O)OCc3ccccc3Cl)cc2NC1=O (stereo not given)	-28%	24%	6.3µM*	5%	-6%
CCCCCCSc1ccc([C@H]2N[C@@](C)(C(=O)OC)[C@H]3C(=O)N(CC)C(=O)[C@@H]23)cc1	0%	-25%	-47%	25%	10µM*
COc1ccc(NC(=O)CCCSc2nc(-c3ccco3)cc(C(F)(F)F)n2)cc1OC	-8%	13%	-41%	8%	11µM*

From PubChem BioAssay
